# Source: PMC5540273 (PLoS ONE, 2017)
# Tests used:
# Conditions in all cases: concentration: 1 μM, replicates: in singlicate; n = 1
# [1] = tested on: CAMK1
# [2] = tested on: CAMK2A
# [3] = tested on: CAMK2B
# [4] = tested on: CAMK2D
# [5] = tested on: CAMK2G
# [6] = tested on: CAMK4
# [7] = tested on: CAMKK1
# [8] = tested on: CAMKK2
# [9] = tested on: CASK
# [10] = tested on: T1, CDC2L1
# T1 construct: gene CDK11B
# 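Note: KINOMEscan kinase panel screen.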
SMILES,%Inh [1] [%],%Inh [2] [%],%Inh [3] [%],%Inh [4] [%],%Inh [5] [%],%Inh [6] [%],%Inh [7] [%],%Inh [8] [%],%Inh [9] [%],%Inh [10] [%]
COc1cc(Nc2ccnc3cc(-c4ccncc4)ccc23)cc(OC)c1OC.Cl [GW494610],20,0,0,0,7,0,7,0,15,0
Cn1cc(-c2ccc3c(c2)CCN3C(=O)Cc2cc(F)cc(C(F)(F)F)c2)c2c(N)ncnc21 [GSK2635225],5,0,0,0,12,0,0,8,2,5
CN(c1ccc2c(c1)nc(NCc1ccccc1)n2C)c1ccnc(Nc2ccc(CS(C)(=O)=O)cc2)n1.Cl [GW811603],0,0,0,0,0,0,14,0,0,94.2
COc1cccc(-c2nc(-c3ccccc3)[nH]c2-c2ccncc2)c1 [SB-610250],1,0,0,0,2,0,0,0,15,0
NCCC(NC(=O)c1cc(Br)c(-c2ccnc3[nH]ccc23)s1)c1ccccc1.O=C(O)C(F)(F)F.O=C(O)C(F)(F)F (stereo not drawn) [GSK1307810],43,34,0,29,26,0,5,9,27,0
Fc1cc(Cl)ccc1Nc1ccnc2cc(-c3ccc(CN4CCSCC4)o3)ccc12 [GW560106],21,0,0,5,17,0,25,21,0,0
CN(C)c1ncnc2nc[nH]c12 [SKF-31736],0,12,0,29,29,0,15,25,41,0
Cc1ccc(O)cc1Nc1ccnc2ccc(C(C)(C)C)cc12 [GW856805],45,7,10,18,22,0,3,26,25,12
COc1ccc(C2=C(Nc3cccc(O)c3)C(=O)NC2=O)cc1 [SB-390766],23,0,0,11,0,0,0,0,39,0
Cc1ccc(NC(=O)c2cccc(N3CCCCC3)c2)cc1-c1ccc(C(=O)NCC2CC2)cc1 [GSK1917008],9,0,0,0,21,1,26,11,18,22
CN(C)CCOc1ccc(-c2cc(-c3ccc(Cl)c(O)c3)c(-c3ccncc3)[nH]2)cc1.Cl.Cl [SB-684387],24,0,0,13,19,0,25,21,17,0
Cc1ccc(-c2ccc3occ(-c4ccc(S(C)=O)cc4)c3c2)nn1 (stereo not drawn),0,0,0,7,0,18,11,20,0,0
CN(c1ccc(F)c(NC(=O)c2cccc(OC(C)(C)C#N)c2Cl)c1)c1ccc2nc(NC(=O)C3CC3)sc2n1,0,1,0,0,8,0,10,0,0,0
CC(C)c1nc(-c2cccc(NS(=O)(=O)c3c(F)cccc3F)c2)c(-c2ccnc(Nc3ccc(N4CCOCC4)nc3)n2)s1.Cl [GSK1723980],47,0,0,2,10,0,14,6,92.1,0
Cn1cc(-c2ccc3c(c2)CCN3C(=O)Cc2cc(F)cc(F)c2F)c2c(N)ncnc21 [GSK2634140],15,0,0,0,11,0,27,1,3,0
CN(C)CCNS(=O)(=O)c1ccc(-c2ccnc3[nH]ccc23)cc1 [GSK977620],50,0,0,0,5,57,0,0,3,0
CCOc1nccc(-c2c(-c3ccc(F)cc3)ncn2C2CCNCC2)n1 [SB-249175],0,0,0,0,0,11,1,15,0,3
O=C(Nc1n[nH]c2cc(-c3cccs3)ccc12)C1CC1 [SB-731284],11,0,0,0,0,0,17,0,49,0
CC(C)c1nc(-c2ccc(F)c(NS(=O)(=O)c3c(F)cccc3F)c2)c(-c2ccnc(Nc3ccc(N4CCOCC4)nc3)n2)s1 [GSK1804250],54,0,0,7,27,0,17,21,0,0
c1ccc(Oc2ccc(Nc3ccnc4cc(-c5ccc(CN6CCCCC6)o5)ccc34)cc2)nc1 [GW567143],28,0,0,0,0,0,0,0,49,0
Cc1ccccc1CC(=O)N1CCc2cc(-c3cn(C)c4ncnc(N)c34)ccc21 [GSK2603346],16,0,0,0,5,5,0,0,0,0
Cc1ccc(O)cc1Nc1ccnc2cc(-c3ccc(CN4CCCCC4)o3)ccc12 [GW557777],4,0,13,10,8,0,10,9,2,20
CCn1c(-c2nonc2N)nc2c(-c3ccccc3)ncc(OCCCN)c21.O=C(O)C(F)(F)F.O=C(O)C(F)(F)F [GSK260205],7,0,0,14,14,8,0,0,1,0
COc1ccc(C)c(Nc2ccnc(Nc3ccc(-c4cnc[nH]4)cc3)n2)c1.Cl [GW784041],17,0,1,22,0,30,19,0,0,8
CCNc1nccc(-c2c(-c3ccc(F)cc3)ncn2C2CCN(C)CC2)n1,0,18,0,16,8,0,12,9,0,7
COc1cc(Nc2nccc(N3CCC(NS(=O)(=O)c4ccc(NC(C)=O)cc4)CC3)n2)cc(OC)c1OC [GSK1379825],37,0,0,7,12,0,23,8,19,0
COc1cccc(CC(=O)N2CCc3cc(-c4cn(C)c5ncnc(N)c45)ccc32)c1 [GSK2608899],16,0,0,15,27,13,7,9,16,1
O=C(Nc1n[nH]c2nc(-c3ccccc3O)ccc12)C1CC1 [SB-711880],0,0,0,0,0,0,3,0,13,0
Cn1cc(-c2cnc(N)c3c(-c4ccc5c(c4)CCN5C(=O)Cc4ccccc4)csc23)cn1 [GSK2593074],0,29,12,0,13,0,11,19,23,4
Cl.O=C(Nc1ccc(Oc2ccc3[nH]c(NC(=O)c4ccco4)nc3c2)cc1)Nc1cc(C(F)(F)F)ccc1F [GW683134],0,0,0,0,0,0,0,0,50,0
